IDE inh: inhibitors of human insulin-degrading enzyme in cells; P14735; HEK cells, FAbetaB cleavage, fluorescence polarization; inhibition, % at 5.59 µM; 0.41% of 320,000 active; AID 434962;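 active = percent inhibition above the average of all tested compounds plus 3 SD, set per screening campaign, cut at about 16% in these data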;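 also: IDE supplied by intact live HEK cells; FP after avidin binding of uncleaved biotin substrate so inhibition keeps polarization high; 0% = DMSO wells and 100% = 60 µM reference IDE inhibitor Ii1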
TPT1 inhibitor: blocks Candida albicans tRNA 2'-phosphotransferase; recombinant caTPT1, FP RNA substrate dephosphorylation; inhibition, % at 5 µM; 0.81% of 300,000 active; AID 1962;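 active = inhibition above the mean of all tested compounds plus 3 SD, set per screening campaign, cut at about 24% in these data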;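 also: plate controls were DMSO alone for no effect and ferristatin control at 100 nM for full effect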
Rin1 Abl inh: blocks binding of human Rin1 to Abl; TR-FRET Rin1/Abl binding, biochemical; inhibition, % at 7.35 µM; 0.4% of 360,000 active; AID 588664; in the data active = inhibition above about 5%, passing the limit was not always enough
Rpn11 inh: Rpn11 (human) deubiquitinase inhibition. human 26S proteasome, Ub4-pepOG fluorescence polarization; 20S core pre-blocked with epoxomicin. 0.59% of 360,000 active. AID 588493. inhibition, % at 20 µM;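 active = inhibition at 20 µM, scaled to each plate's controls, above about 33%, limit read from the data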
Target sequence (O00487 whole entry, looked up): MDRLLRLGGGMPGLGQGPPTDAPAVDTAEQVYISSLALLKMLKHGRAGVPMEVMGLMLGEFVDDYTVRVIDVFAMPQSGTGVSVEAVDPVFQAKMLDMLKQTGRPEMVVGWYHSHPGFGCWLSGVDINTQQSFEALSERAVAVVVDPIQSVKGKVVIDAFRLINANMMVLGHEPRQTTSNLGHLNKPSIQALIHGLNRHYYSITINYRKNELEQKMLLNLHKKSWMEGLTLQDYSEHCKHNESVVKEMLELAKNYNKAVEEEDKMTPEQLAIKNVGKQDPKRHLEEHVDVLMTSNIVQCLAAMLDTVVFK
IDE cell activ: boosts human insulin-degrading enzyme activity in HEK cells; 0.073% of 340,000 active; FAbeta-B cleavage, fluorescence polarization; 0% vehicle, 100% cell-free pure enzyme wells; activation, % at 5.96 µM; P14735;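 active = activation above the mean of all tested compounds plus 3 SD, set per screening campaign, cut at about 17% in these data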
Calb FLC: C. albicans growth modulation with fluconazole; C. albicans CaCi-2 (fluconazole-resistant clinical isolate) + fluconazole, Alamar Blue growth, 48 h; growth inhibition, % (concentration not given with the values); 0.57% of 300,000 active;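 active = growth inhibition above about 58% in most replicates, limit read from the data, passing the limit was not always enough; inconclusive = exactly half the replicates above a set limit; inactive = most replicates below a set limit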;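 also: all wells also contain fluconazole at 8 µg/ml as a sub-toxic cotreatment; 0% = median of DMSO wells and 100% = median of geldanamycin control wells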
Rpn11 confirm: Rpn11 inhibition confirmation, single concentration. shares compounds with Rpn11 inh. purified human 26S proteasome, Ub4-pepOG fluorescence polarization; proteasome pretreated with epoxomicin. inhibition, % at 20 µM. 29% of 1,900 active. AID 602318
MMP-2 counter: blocks human MMP-2, flagging nonselective RPN11 hits. shares compounds with Rpn11 inh. recombinant MMP-2, FRET peptide cleavage fluorescence. inhibition, % at 20 µM. 4% of 1,900 active. AID 602330;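 also: human MMP-2 activated beforehand with APMA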
Thrombin FP: counter-screen for RPN11 inhibitors: inhibition of bovine thrombin. AID 602333. shares compounds with Rpn11 inh. inhibition, % at 20 µM. bovine thrombin cleavage of Ub4-pepOG, fluorescence polarization. 13% of 1,900 active;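 active = mean inhibition at least 40% at 20 µM, or signal 3 deviations below plate average, so some actives read negative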;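 also: plate controls were thrombin with DMSO for no effect and buffer wells lacking thrombin for full effect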
Active calls of the source: *; u = inconclusive; x = no result shown. This is a sample that favours compounds with a hit; in the whole collection about 2.3% have one here. Rule as the data show it, unless noted: active = inhibition above about 40%; inactive = the rest.

SMILES	IDE inh	TPT1 inhibitor	Rin1 Abl inh	Rpn11 inh	IDE cell activ	Calb FLC	Rpn11 confirm	MMP-2 counter	Thrombin FP
Cc1cn([C@H]2C[C@H](O)[C@@H](CNCc3ccc(F)c(N4CCOCC4)c3)O2)c(=O)[nH]c1=O	x	x	-4	-1	x	x	x	x	x
Cc1cc(SCc2ccc(Cl)cc2Cl)nc(=O)[nH]1	-3	11	2	52*	8	0	37	-9	30
Cc1nnc(-c2ccco2)c2cn(-c3cccc(Br)c3)nc12	0	11	-1	46*	-1	6	22	22	-4
COC(=O)c1ccc(Nc2nc(-c3ccncc3)nc3ccccc23)cc1	3	-3	4	112*	2	-13	33	-30	5
O=C(CNC(=O)c1ccc(S(=O)(=O)N2CCCC2)cc1)N/N=C/c1ccc(Cl)cc1	7	-2	0	1	-4	14	x	x	x
CC(=O)C1=C(O)C(=CC=Cc2ccccc2)OC1=O	x	x	-5	41*	x	x	43*	-17	26
COc1ccc(N2C(=O)c3ccc(NC(C)=O)cc3C2=O)cc1	-2	0	-1	41*	7	-7	-18	31	-22
O=C(N/N=C/c1ccco1)c1ccc(NC(=O)c2ccc(Cl)cc2)cc1	6	-2	-2	43*	-1	-10	-5	-1	-5
O=C(Nc1cccc(S(=O)(=O)C(F)(F)F)c1)[C@H]1C[C@H](O)[C@@H](CO)O1	x	x	-1	-2	x	x	x	x	x
O=C(COC(=O)c1cnccn1)N=c1sccn1Cc1ccccc1Cl	3	3	-3	5	6	-1	x	x	x
Cc1ccc(-c2nc3ccccc3o2)cc1NC(=S)NC(=O)c1cc2ccccc2o1	-7	0	-1	47*	2	-3	-3	-14	11
Cc1ccc(N(C(=O)CCC(=O)Nc2cc(C)on2)C(C(=O)NC2CCCC2)c2ccccc2)cc1 (stereo not drawn)	-3	-5	-5	0	5	u	x	x	x
CCCNC(=O)C1(C)CCN(Cc2noc(-c3ccccc3OC)n2)C1 (stereo not drawn)	x	x	0	0	x	x	x	x	x
O=C(CN1C(=O)CCC1=O)Nc1ccc2c3c(cccc13)CC2	-3	2	1	102*	3	23	7	-12	1
COc1cc(OC)cc(-c2c(C#Cc3ccsc3)c3cc(-c4ccccc4OC)ccc3n2C)c1	10	x	1	15	-3	x	x	x	x
O=C(c1cc(S(=O)(=O)N2CCN(c3ccccc3)CC2)ccc1Cl)N1CCCCCCC1	-4	0	1	10	7	1	x	x	x
O=[N+]([O-])c1ccc(-c2cn3nc(-c4ccccc4)c(-c4ccccc4)nc3n2)cc1	16	17	-1	x	x	-1	x	x	x
C/C(=N\NS(=O)(=O)c1ccc(Cl)c([N+](=O)[O-])c1)c1ccc(C)o1	1	-4	-1	5	1	u	x	x	x
COc1cc(/C=N/NC(=O)c2ccc(O)cc2)ccc1OCC(=O)Nc1cccc([N+](=O)[O-])c1	8	1	1	116*	0	-4	9	-18	-3
COCCn1cc(C(=O)c2cc(Br)ccc2O)cc(C#N)c1=O	1	17	2	94*	3	-6	8	21	4
COc1ccc(CCNc2ncnc3[nH]ncc23)cc1OC	-7	2	2	6	0	-7	x	x	x
C#CCN(Cc1ccco1)C(=O)c1cc(COc2cccc3cccnc23)on1	x	x	-4	0	x	x	x	x	x
O=C(C[C@@H]1C/C=C/CC[C@@H](Cc2ccc(F)cc2)C(=O)O[C@@H](c2ccccc2)CNC1=O)NCCO	1	x	0	0	3	x	x	x	x
COc1ccc(C=C2SC(=S)N(CCCC(=O)Nc3ccc(C(=O)O)c(O)c3)C2=O)cc1OC	x	x	-4	45*	x	x	97*	-30	79*
COc1ccc(Nc2nc(-c3cccs3)cs2)c(OC)c1	7	1	0	30*	-4	19	-15	-11	-7
SMILES	IDE inh	TPT1 inhibitor	Rin1 Abl inh	Rpn11 inh	IDE cell activ	Calb FLC	Rpn11 confirm	MMP-2 counter	Thrombin FP
COc1ccc(C(=O)c2ccc(OC)c(OC)c2)cc1OC	-1	1	-1	5	0	u	x	x	x
Cc1ccc(N2C(=O)C3C4CCC(O4)C3C2=O)c(OC(F)F)c1 (stereo not drawn)	1	x	-2	-4	7	x	x	x	x
N#CCSc1nc2cc(C(=O)N3CCC(C(N)=O)CC3)ccc2c2nc3ccccc3n12	11	0	-5	34*	-13	8	40	-39	7
O=C(Nc1ccccc1N1CCOCC1)c1cccc(F)c1	2	-2	-3	1	3	7	x	x	x
CCCCOC(=O)c1ccc(NC(=O)COC(=O)c2ccc3ncsc3c2)cc1	1	x	6	-14	0	x	x	x	x
CC(C)N=C1NN=C(c2cccs2)CS1	-1	-1	2	2	4	-1	x	x	x
COc1ccc(NC(=O)CCCN2C(=O)/C(=C\c3ccco3)SC2=S)cc1	-1	11	-2	14	9	-3	x	x	x
Cc1ccccc1OCC(=O)N1N=C(C(F)(F)F)CC1(O)C(C)(C)C (stereo not drawn)	1	-1	3	152*	2	-12	-1	-12	-7
CN(Cc1cc([N+](=O)[O-])c2cccnc2c1O)C1CCCCC1	0	2	x	x	x	2	x	x	x
Cc1sc2nc(SCC(=O)Nc3ccccc3F)[nH]c(=O)c2c1C	-4	2	-1	0	8	37	x	x	x
O=C1Nc2cnc(Cl)nc2Nc2ccccc21	x	x	-4	5	x	x	x	x	x
Cn1c(CCNC(=O)c2ccc(Cl)cc2)n[nH]c1=S	10	-3	3	41*	2	-4	8	0	-3
COC(=O)c1c(NC(=O)COC(=O)c2ccc(NC(=O)CC#N)cc2)sc2c1CCCCC2	2	17	0	96*	1	-3	106*	19	33
CC(C)NC(=O)C1(C)CCN1CCC(=O)c1ccccc1 (stereo not drawn)	x	x	-4	-3	x	x	x	x	x
O=C(N/N=C/c1ccncc1)c1ccc(NC(=O)c2ccc(Cl)cc2)cc1	-2	1	2	45*	-7	-1	17	-6	2
Cc1ccc(-c2nc(CN3CCCCC3CCN3CCCC3=O)c(C)o2)o1 (stereo not drawn)	-2	1	1	41*	3	7	18	5	16

Screening results deposited in PubChem BioAssay by several laboratories.
